Assay results from PubChem BioAssay (NCI).
The panel holds about 83,000 compounds, 20% with a hit somewhere; the sample as a whole holds those more often.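 96-well plates, one dose, 48 hours. Percent growth reported; active if below 10.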 Calls of active or inactive are those of the source.

Columns and labels:
Test in all cases: NCI-60 one-dose screen, 48 h (100 = growth as untreated, 0 = no growth, -100 = all killed)
Conditions in all cases: 10 µM unless noted
[1] = test system: SR leukemia
[2] = test system: RPMI-8226 leukemia
[3] = test system: OVCAR-5 ovarian
[4] = test system: OVCAR-4 ovarian
[5] = test system: SK-OV-3 ovarian
[6] = test system: IGROV1 ovarian
[7] = test system: OVCAR-3 ovarian
[8] = test system: HS 578T breast
[9] = test system: NCI/ADR-RES ovarian
[10] = test system: OVCAR-8 ovarian

Measured: growth

NS(=O)(=O)c1cc(C2(O)NC(=O)c3ccccc32)ccc1Cl (stereo unspecified)
inactive: [1] 91.9% | [2] 93.2% | [3] 99.1% | [4] 112% | [5] 108% | [6] 97.1% | [7] 123% | [8] 118% | [9] 107%

O=C(Nc1nc(-c2ccc(Cl)cc2)cs1)c1cc(-c2ccc(Br)cc2)nc2ccc(Cl)cc12
active: [9] 8.07%
inactive: [1] 15.4% | [2] 16.1% | [3] 106% | [4] 47.3% | [5] 86.6% | [6] 30.8% | [7] 10% | [8] 49.4%

Cc1ccc(-c2c3c(N)nc(-c4ccncc4)nc3nc3c2c(C)nn3-c2ccccc2)cc1
inactive: [2] 62.5% | [10] 21.9% | [3] 65% | [6] 71.7% | [7] 73.6% | [8] 32.7% | [9] 46.6%
active: [1] 3.61% | [5] -22.1%

COc1cc(OC)c2c(c1Cl)O[C@]1(C2=O)C(OCc2ccccc2)=CC(=O)C[C@H]1C
inactive: [3] 17.2% | [4] 39.2% | [5] 10.2% | [8] 18.7%
active: [1] 7.41% | [2] -4.76% | [6] 3.14% | [7] -23.5% | [9] 7.55%

CCSc1nc(-c2ccco2)n2nc(-c3ccco3)cc2n1
inactive: [1] 93% | [2] 52.8% | [3] 110% | [4] 65.9% | [5] 101% | [6] 82.9% | [7] 105% | [8] 96.2% | [9] 95.3%

O=C1/C(=C/c2ccccc2O)C(=S)SN1Cc1ccco1
active: [1] -9.87%
inactive: [2] 66.8% | [3] 102% | [4] 105% | [5] 98.8% | [6] 93.4% | [7] 111% | [8] 104% | [9] 110%

N#Cc1ncc(-c2ccc(C(F)(F)F)cc2)c(NC2CCCCCC2)n1
inactive: [1] 52.6% | [3] 38.8% | [4] 12.6% | [5] 73.6% | [6] 32.5% | [8] 46.5% | [9] 69.8%
active: [2] -5.45% | [7] 1.17%

Oc1c(N=Nc2nn[nH]n2)ccc2ccccc12
inactive: [1] 106% | [2] 89.3% | [10] 91% | [3] 97.3% | [5] 97.7% | [6] 78.5% | [8] 91% | [9] 96.2%

O=[N+]([O-])c1ccc2[nH]cc(-c3c4ccccc4cc4[nH]c5ccc([N+](=O)[O-])cc5c34)c2c1
active: [7] -7.76%
inactive: [1] 10.2% | [2] 11.6% | [3] 67.8% | [4] 26.7% | [5] 64.4% | [6] 18.7% | [8] 30.4%

Cc1ncc(C(=O)Nc2ccc(CN3CCN(C)CC3)c(C(F)(F)F)c2)cc1C#Cc1cncc2ncccc12
inactive: [2] 49.7% | [3] 69% | [4] 51.7% | [5] 68.4% | [6] 24.9% | [7] 83% | [8] 47.9%
active: [1] -13.2%

CCCCCCCCCCCCCCCCCC1=NC(C)(CO)CO1 (stereo unspecified)
inactive: [1] 118% | [2] 86.7% | [10] 97.6% | [3] 90.5% | [5] 97.8% | [6] 101% | [7] 95.3% | [8] 92.5% | [9] 85.8%

O=C(c1ccc(Cl)cc1)c1ccc(Cl)cc1
inactive: [1] 93.3% | [2] 115% | [3] 88.7% | [4] 92.4% | [5] 114% | [6] 124% | [7] 105% | [8] 130% | [9] 103%

NS(=O)(=O)N(c1cc(C(F)(F)F)cc(C(F)(F)F)c1)C1CCN(Cc2ccc(C(F)(F)F)cc2)CC1
inactive: [2] 31.7% | [3] 38.6% | [4] 31.6% | [6] 21.7% | [7] 15% | [8] 25.2% | [9] 58.2%
active: [1] -6.79% | [5] 4.55%

COc1cc(/C(Cl)=C/C=C/C(=O)c2c(C)[n+]([O-])c3ccc(Cl)cc3[n+]2[O-])cc(OC)c1OC
inactive: [2] 19% | [3] 81.8% | [4] 34.1% | [5] 69.5% | [6] 37.2% | [7] 33.7% | [8] 17.4% | [9] 31.1%
active: [1] 2.04%

N=C1c2nc3n(c2C(=O)c2nc4n(c21)CCCCC4)CCCCC3
inactive: [1] 91.8% | [2] 99.1% | [3] 123% | [4] 93.2% | [5] 107% | [6] 130% | [7] 111% | [8] 112% | [9] 110%

CCCCCCCCN(CCO)CCCCCCCC
inactive: [1] 96.7% | [2] 121% | [3] 96.9% | [4] 93.8% | [5] 103% | [6] 105% | [7] 109% | [8] 117% | [9] 105%

O=C1CSC(c2ccccc2Cl)N1c1nnc(Cn2nnc3ccccc32)o1 (stereo unspecified)
inactive: [1] 76% | [2] 69% | [3] 91.2% | [4] 81% | [5] 94.6% | [6] 79.6% | [7] 71.4% | [8] 103% | [9] 62.4%

N#Cc1c(-c2ccccc2)cc(-c2ccccc2)n(CCC(=O)O)c1=O
inactive: [1] 19.8% | [2] 50.3% | [3] 94.2% | [4] 90.8% | [5] 92% | [6] 50.2% | [7] 14.8% | [8] 58.2% | [9] 33.7%

CCCCCCCCCCCCCCCCNC(=O)Nc1ccc2ccccc2c1
inactive: [1] 95.6% | [2] 102% | [3] 111% | [4] 113% | [5] 101% | [6] 101% | [7] 116% | [8] 107% | [9] 110%

O=C1Nc2ccc(Cl)cc2/C1=C/c1cccs1
inactive: [1] 99.4% | [2] 100% | [3] 110% | [4] 35.9% | [5] 93.6% | [6] 65.1% | [7] 87.8% | [8] 96.2% | [9] 92.8%

O=c1ncc(-c2ccc(C(F)(F)F)cc2)c(NC2CCCCCC2)[nH]1
active: [2] 5% | [7] -2.84%
inactive: [1] 69% | [3] 91.3% | [4] 53.5% | [5] 83.9% | [6] 51% | [8] 68.6% | [9] 102%

COc1ccc(NC(=O)[C@@H]2C[C@H]2c2ccccc2)c(C(N)=O)c1
inactive: [1] 77.6% | [2] 100% | [3] 102% | [4] 107% | [5] 102% | [7] 98.9% | [8] 102% | [9] 99%
active: [6] -8.06%

CCSc1ncc(Br)c(Sc2nc(N)nc3nc[nH]c23)n1
inactive: [1] 19.4% | [2] 26.1% | [3] 72.3% | [4] 58.4% | [5] 18.5% | [6] 89.4% | [7] 75.2% | [8] 89.9%

COc1cc(C2CC(c3ccc(C)cc3)=NN2C=O)ccc1OCCN(C)C (stereo unspecified)
inactive: [1] 89.2% | [2] 90.2% | [3] 94.3% | [4] 97.9% | [5] 96.2% | [6] 101% | [7] 103% | [8] 87.5%

Cc1ccccc1NC(=O)N/C(N)=N/c1nc2ccccc2s1
active: [1] 8.11% | [7] 1.83% | [9] 8.91%
inactive: [2] 16.3% | [3] 35.5% | [4] 65% | [5] 65% | [6] 14.7% | [8] 42.1%

COc1cc(-c2nnc(-c3nc(-c4cc(OC)c(OC)c(OC)c4)n4ccccc34)o2)ccc1N
inactive: [1] 69.6% | [2] 39.6% | [3] 106% | [4] 76.5% | [5] 96% | [6] 56.4% | [7] 77.6% | [8] 44.2% | [9] 61.3%

COCCCNS(=O)(=O)c1ncnc2nc[nH]c12
inactive: [1] 108% | [2] 107% | [3] 100% | [4] 113% | [5] 121% | [6] 142% | [7] 102% | [8] 104%

O=c1sc2ncnc3ncn1c32
inactive: [1] 33.2% | [2] 25.6% | [3] 65.3% | [4] 48.7% | [5] 22.8% | [6] 96% | [7] 17.6% | [8] 72.7% | [9] 70.1%

Nc1ccc(N=Nc2ccccc2)cc1[N+](=O)[O-]
inactive: [1] 93.2% | [10] 94.7% | [3] 110% | [4] 71.5% | [5] 97.9% | [6] 62.9% | [7] 102% | [8] 139% | [9] 95.9%

C1CCC(C(CC2CCCCN2)C2CCCCC2)CC1 (stereo unspecified)
active: [1] -39.7% | [2] 5.39% | [5] -52.3% | [6] 6.73% | [7] -3.79%
inactive: [4] 28.8% | [8] 57% | [9] 14.3%

C(=C1c2ccccc2-c2ccccc21)c1ccccn1
inactive: [1] 22.6% | [10] 93.4% | [3] 87.3% | [4] 70.7% | [5] 95.5% | [6] 74.1% | [7] 53.1% | [8] 65.4%
